Only some compounds are listed: those with a hit (about 1.2% of all), similar ones and a draw of the others.
RGS7-Gao reg: human RGS7-Galphao interaction regulation; Multiplexed bead flow cytometry, RGS7-Galphao binding; actives lie on both sides; 0.35% of 220,000 active; binding response (% of control), % at 10 µM; P09471; in the data active = binding response below about 49% or above about 150%; inconclusive = no clear call, values can overlap the other calls; inactive = in between;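 note: fluorescent Galphao held in activated GDP-AlF4 state binding bead-coupled RGS7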
RGS4-Gao reg: modulates binding of RGS4 to human Galphao. binding response (% of control), % at 10 µM. Multiplexed bead flow cytometry; actives lie on both sides. 0.33% of 220,000 active. P09471; in the data active = binding response below about 49% or above about 150%; inactive = in between;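 note: fluorescent Galphao activated with aluminum fluoride binding bead-coupled RGS4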
RGS16-Gao HTS: modulates binding between human RGS16 and Galphao; O15492+P09471; bead-based flow cytometry RGS16-Galphao binding, fluorescence; actives lie on both sides; binding response (% of control), % at 10 µM; 0.38% of 220,000 active; AID 1441;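 note: Galphao activated by GDP with aluminum fluoride before binding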
Target sequence (O15492 whole entry, looked up): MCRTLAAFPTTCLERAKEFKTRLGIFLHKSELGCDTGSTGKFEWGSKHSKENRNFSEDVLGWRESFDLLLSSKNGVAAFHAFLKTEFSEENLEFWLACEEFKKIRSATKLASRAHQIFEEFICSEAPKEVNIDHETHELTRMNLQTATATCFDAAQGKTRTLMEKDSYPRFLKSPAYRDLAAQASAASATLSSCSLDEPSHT
Target sequence (P09471 whole entry, looked up): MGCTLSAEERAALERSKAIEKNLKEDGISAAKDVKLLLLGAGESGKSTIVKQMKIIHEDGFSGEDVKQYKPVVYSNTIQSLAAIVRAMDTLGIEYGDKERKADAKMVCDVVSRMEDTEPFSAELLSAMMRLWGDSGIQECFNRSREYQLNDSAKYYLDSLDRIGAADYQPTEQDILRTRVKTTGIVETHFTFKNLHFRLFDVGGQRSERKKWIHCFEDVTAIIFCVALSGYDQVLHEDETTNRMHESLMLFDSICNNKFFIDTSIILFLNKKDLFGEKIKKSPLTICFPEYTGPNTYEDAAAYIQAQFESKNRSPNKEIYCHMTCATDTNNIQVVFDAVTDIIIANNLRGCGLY
RGS8-Gao reg: regulators of human RGS8-Galphao interaction; 0.34% of 220,000 active; P09471; multiplexed bead flow cytometry, RGS8-Galphao binding; actives lie on both sides; AID 1423; response (percent of control binding), % at 10 µM; in the data active = response below about 60% or above about 140%; inactive = in between;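 note: Galphao activated as the GDP aluminium fluoride complex binding bead-coupled RGS8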
GSH bead fluor: GSH bead compound fluorescence profile; GSH beads flow cytometry, compound fluorescence 488/530 nm; active compounds read high; fluorescence (KMESF) at 10 µM; 0.25% of 190,000 active; AID 1776; in the data active = fluorescence above about 89;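 note: glutathione beads carrying GST-tagged Bcl family fusion proteins plus one bare bead set; values are compound well signal with DMSO vehicle wells as background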
Avidin bead fluor: avidin bead compound fluorescence profile; AID 1775; Avidin beads, compound fluorescence 488/530 nm, flow cytometry; active compounds read high; 0.38% of 220,000 active; fluorescence (KMESF) at 10 µM; in the data active = fluorescence above about 47
RGS-Gao: regulators of human RGS4-Galphao interaction | shares compounds with RGS16-Gao HTS | multiplexed bead flow cytometry, RGS–Galpha-o binding | RGS4–Galpha-o binding response, % at 10 µM | 99% of 1,600 active | AID 1504;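 note: fluorescently labeled Galpha-o bound to GDP with aluminium fluoride binding biotinylated RGS beads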
Biotin-avidin: interferes with biotinylated probe binding to avidin beads. shares compounds with RGS16-Gao HTS. streptavidin beads, fluorescein-biotin binding, flow cytometry. inhibition, % at 10 µM. 1,700 tested, under 10 active. AID 1783;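 active = inhibition above 50%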;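 note: median green fluorescence of gated singlet beads compared with DMSO control wells; 0% = DMSO wells and 100% = complete loss of bead fluorescence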
RGS8-Gao confirm: confirmation of regulators of human RGS8-Galphao interaction; bead-based flow cytometry RGS8-Galphao binding, fluorescence; actives lie on both sides; 3% of 1,700 active; AID 1836; shares compounds with RGS16-Gao HTS; binding response (% of control), % at 10 µM; in the data active = binding response below about 72% or above about 130%; inactive = in between;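 note: Galphao activated as GDP AlF4 complex before binding bead RGS8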
RGS7-Gao confirm: RGS7-Galphao interaction regulation, single point confirmation. response (percent of control binding), % at 10 µM. bead-based flow cytometry RGS7-Galphao binding; actives lie on both sides. AID 1837. 7.8% of 1,700 active. shares compounds with RGS16-Gao HTS; in the data active = response below about 75% or above about 130%; inactive = in between;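 note: fluorescent Galphao activated with GDP and aluminum fluoride binding bead-coupled RGS7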
RGS16-Gao conf: confirmation of regulators of human RGS16-Galphao interaction; shares compounds with RGS16-Gao HTS; bead-based flow cytometry, RGS16-Galphao binding; actives lie on both sides; response (% of control binding), % at 10 µM; 4% of 1,700 active; AID 1838; in the data active = response below about 74% or above about 130%; inactive = in between;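 note: Galphao activated as the GDP aluminium fluoride complex binding bead-coupled RGS16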
RGS4-Gao confirm: confirmation of regulators of human RGS4-Galphao interaction; shares compounds with RGS16-Gao HTS; RGS4-Galphao binding, multiplexed bead flow cytometry; actives lie on both sides; binding response (% of control), % at 10 µM; 4% of 1,700 active; in the data active = binding response below about 74% or above about 130%; inactive = in between
RGS19-Gao conf: confirmation of regulators of human RGS19-Galphao interaction | bead-based flow cytometry RGS19-Galphao binding; actives lie on both sides | response (percent of control binding), % at 10 µM | shares compounds with RGS16-Gao HTS | 5% of 1,700 active | AID 1841; in the data active = response below about 50% or above about 160%; inactive = in between;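 note: 100% = no compound control and 0% = blank background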
An asterisk follows results filed as active; ? = inconclusive; . = no result shown; [ ] = remark or other dose. Unless noted, the rule behind the calls is not given here.

SMILES | RGS7-Gao reg | RGS4-Gao reg | RGS16-Gao HTS | RGS8-Gao reg | GSH bead fluor | Avidin bead fluor | RGS-Gao | Biotin-avidin | RGS8-Gao confirm | RGS7-Gao confirm | RGS16-Gao conf | RGS4-Gao confirm | RGS19-Gao conf
Cc1cc(-c2n[nH]c(=S)n2/N=C/c2cc([N+](=O)[O-])ccc2Cl)n[nH]1 | 79 | 83 | -2.0* | 66 | 7 | 7 | 83* | 0 | 97 | 123 | 96 | 103 | 92
CCOC(=O)c1ccc(NC(=O)CSc2nnc(Cn3c(=O)sc4ccccc43)n2C)cc1 | 173*[activator] | 109 | 101 | 94 | 26 | 89* | 109* | -2 | 99 | 101 | 101 | 99 | 88
CC(C)(c1ccccc1)c1ccc(OCC(O)CNC2CCN(Cc3ccccc3)CC2)cc1 (stereo not drawn) | 102 | 103 | 103 | 99 | 12 | 12 | . | . | . | . | . | . | .
COC(=O)/C(C#N)=C/c1cc(C)sc1C | ? | 104 | 104 | 102 | . | 4 | . | . | . | . | . | . | .
COc1ccccc1/C=[N+](\[O-])C1SC(=S)N(C)C1(C)C (stereo not drawn) | ? | 94 | 93 | 95 | . | 6 | . | . | . | . | . | . | .
CCN(C(=O)CSc1cc(C)c2ccccc2n1)C1CCS(=O)(=O)C1 (stereo not drawn) | 12* | 14* | 8.0* | 13* | 14 | 0 | . | 0 | 98 | 93 | 96 | 95 | 76
CC(=O)c1cc(C#N)c(SCC(=O)OC(C)(C)C)nc1C | 183*[activator] | 117 | 109 | 103 | 26 | 138* | 117* | 1 | 97 | 97 | 96 | 99 | 86
CCOc1c(O)ccc(C2NC(=O)NC(C)=C2C(=O)OC)c1[N+](=O)[O-] (stereo not drawn) | 104 | 100 | 99 | 100 | 11 | 20 | . | . | . | . | . | . | .
CC(C)CCOc1cccc(OCC(=O)O)c1 | 375*[activator] | 422*[activator] | 352*[activator] | 130 | 63 | 84* | . | 4 | 97 | 72* | 87 | 85 | 58
COc1ccc(Cl)cc1NC(=O)C1COc2ccccc2O1 (stereo not drawn) | 103 | 102 | 103 | 100 | 12 | 9 | . | . | . | . | . | . | .
COc1ccc(/C=C(/CC(=O)Nc2ccccc2)c2nc3ccccc3s2)cc1 | 74 | 76 | 18* | 70 | 9 | 4 | 76* | 0 | 99 | 84 | 94 | 89 | 109
O=S(=O)(NCc1ccccc1)c1ccc2c(c1)OCCO2 | . | . | . | . | 17 | . | . | 1 | 101 | 104 | 100 | 102 | 109
CCn1c(Sc2nc(C)nc3scc(-c4cccs4)c23)n[nH]c1=O | . | . | . | . | 41 | . | . | 0 | 99 | 101 | 97 | 101 | 85
CCN(CC)C(=O)c1ccc(S(=O)(=O)NCc2cccnc2)cc1 | . | . | . | . | 39 | . | . | 2 | 101 | 122 | 106 | 108 | 118
Cn1ncc([N+](=O)[O-])c1C(=O)Nc1ccc(-c2nc3ccccc3[nH]2)cc1 | . | . | . | . | 13 | . | . | 0 | 104 | 108 | 101 | 104 | 101
CCC(CC)=N/N=C/c1c(O)n(CC)c2cc(C3=NNC(=O)CC3)ccc12 | 77 | 80 | 24* | 67 | 16 | 12 | 80* | 1 | 105 | 100 | 110 | 100 | 110

Source: PubChem
